Many of the other results were omitted from the sample, so hits are more common in it than they were.
ER stress death: ER stress cell death inhibition | relative survival (cellular ATP), % at 15 µg/mL (by protocol) | CSM14.1 thapsigargin ER stress survival, ATP luminescence | 48,000 compounds, 0.33% hits;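 active = survival measured by cellular ATP above 50% at 15 µg/ml in the first screen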;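 note: cell death triggered by about 15 µM thapsigargin; ATP read 24 h after thapsigargin was added; plate controls were thapsigargin with DMSO for no effect and DMSO without thapsigargin for full effect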
Starred values were filed as active, the others as inactive.

`COC(=O)c1cccc(NC(=O)/C=C/c2ccc(OC)cc2)c1` gave ER stress death -6.
CC(NC(=O)c1ccccc1)C12CC3CC(CC(C3)C1)C2 (configuration not stated) was read as ER stress death 1.
Screening O=C(N/N=C/c1cccc([N+](=O)[O-])c1)C(Oc1ccccc1)Oc1ccccc1 returned ER stress death 5.
`O=C(c1cccc(F)c1)N1CCN(Cc2cccc(Oc3ccccc3)c2)CC1` gave ER stress death 60*.
`O=C1CC(c2ccccc2)CC2=C1C(c1cccc(Br)c1)Nc1ccccc1N2` (configuration not stated) gave ER stress death 88*.
For CCOc1ccc(N2C(=O)/C(=C/c3cccs3)SC2=S)cc1 the results were ER stress death 16.
CCN1C(=O)/C(=C/c2ccc(I)cc2)SC1=S was read as ER stress death 9.
COCC(=O)N/N=C(\C)CC(=O)Nc1cc(C)ccc1OC was read as ER stress death 14.
Cc1ccc(NC(=O)c2ccc(S(=O)(=O)N3CCCCC3)cc2)c(C(=O)c2ccccc2)c1 was read as ER stress death 3.
CC(=O)Nc1ccc(S(=O)(=O)Nc2ccccc2C(N)=O)cc1 was read as ER stress death 13.
Screening O=C(CN1CCCCC1)Nc1ccccc1I returned ER stress death -4.
For O=C(CC1SC(=Nc2ccccc2)N(c2ccccc2)C1=O)Nc1ccc(F)cc1 (configuration not stated) the results were ER stress death 2.
For O=C1C=C(c2ccccc2)CC(c2ccccc2)C1n1nnc2ccccc21 (configuration not stated) the results were ER stress death 95*.
Screening O=C(Nc1cccc2ccccc12)C1C2CCC3C(CCC21)C3(Cl)Cl (configuration not stated) returned ER stress death 2.
COc1ccc(/C=C/C(=O)NC(=S)Nc2ccccc2C)cc1OC was read as ER stress death 0.
`CCOC(=O)CP(=O)(c1ccccc1)c1ccccc1` gave ER stress death 6.
`Cc1ccc(NC(=O)c2ccc(Cl)cc2Cl)c([N+](=O)[O-])c1` gave ER stress death 3.
For CCCOC(=O)C1=C(C)NC2=C(C(=O)CCC2)C1c1cccc(F)c1 (configuration not stated) the results were ER stress death 23.
`CCCC(=O)NNC(=O)c1ccccc1C` gave ER stress death 65*.
COc1ccc(NC(=O)COc2ccc(-c3ccc(C)cc3)cc2)c([N+](=O)[O-])c1 was read as ER stress death 10.
`COc1ccc(C2C(C(=O)c3ccccc3)C(=O)CC(C)(O)C2C(=O)c2ccccc2)cc1` (configuration not stated) gave ER stress death 58*.
O=C(c1ccncc1)N1CCN(Cc2cccc(Oc3ccccc3)c2)CC1 was read as ER stress death -2.
Screening COc1cccc(N2C(=O)CC(N3CCN(C(c4ccccc4)c4ccccc4)CC3)C2=O)c1 (configuration not stated) returned ER stress death 19.
For COc1cc(Cl)cc(/C=N/NC(=O)/C(=C\c2ccc3c(c2)OCO3)NC(=O)c2ccccc2)c1O the results were ER stress death 5.
For COc1ccc(CCN=CC2=C(O)CC(c3ccccc3)CC2=O)cc1OC (configuration not stated) the results were ER stress death 8.
Screening Cc1ccc(NC(=O)CC(=O)NN)cc1 returned ER stress death -5.
COc1ccc(C2Nc3ccccc3C(=O)N2c2ccccc2)cc1COc1ccc(NC(C)=O)cc1 (configuration not stated) was read as ER stress death 87*.
`COC(=O)C1=C(C)NC(C)=C(C(=O)OC)C1c1c(F)cccc1Cl` gave ER stress death 2.
Screening CCn1c2ccccc2c2cc(CN3CCN(Cc4ccccc4OC)CC3)ccc21 returned ER stress death -2.
`COc1ccc(CNc2ccc3c(c2)ncn3C)cc1` gave ER stress death 0.
COc1ccc(C(CC(=O)c2ccc(C)cc2)Nc2ccc(Br)cc2)cc1 (configuration not stated) was read as ER stress death 10.
Screening CCOc1cc(C=C2C(=O)NC(=S)NC2=O)ccc1OCc1ccc(Cl)cc1 returned ER stress death 0.
`COc1ccc(C(=O)N2CCN(Cc3ccccc3)CC2)cc1[N+](=O)[O-]` gave ER stress death 14.
`CCC1S/C(=N/N=C/c2ccc3c(c2)OCO3)NC1=O` (configuration not stated) gave ER stress death 1.
`COc1ccc(C2Nc3ccc(C(=O)c4ccccc4)cc3NC3=C2C(=O)CCC3)cc1` (configuration not stated) gave ER stress death -1.
COc1ccccc1C1Nc2ccccc2NC2=C1C(=O)CC(c1ccccc1)C2 (configuration not stated) was read as ER stress death 0.
`CCOc1ccc(C(=O)Nc2ccc(Cc3ccncc3)cc2)cc1Cl` gave ER stress death 35.
`CCOc1cc(C(=O)N2CCN(c3ccccc3OC)CC2)cc(OCC)c1OCC` gave ER stress death 2.
For C=CCn1c(SCC(=O)N2c3ccccc3C(C)(c3ccccc3)CC2(C)C)nnc1-c1ccncc1 (configuration not stated) the results were ER stress death 76*.
Screening NC(=O)c1c(NC(=O)/C=C/C(=O)O)sc2c1CCCC2 returned ER stress death 10.
For COc1cccc(CNc2ccc3c(c2)ncn3-c2ccccc2)c1OC the results were ER stress death 89*.
Cc1cc(C)c(/C(=C2\OC(=O)c3ccccc32)[N+](=O)[O-])cc1C was read as ER stress death 2.
Cc1cc(N2C(=O)NC(=O)/C(=C\C=C\c3ccco3)C2=O)ccc1Br was read as ER stress death 2.
`CN(C(=O)c1cccs1)c1ccccc1` gave ER stress death 14.
For COc1ccc(C2CC(=O)C3=C(C2)Nc2ccccc2NC3c2ccc(-c3ccccc3)cc2)cc1OC (configuration not stated) the results were ER stress death 6.
For CCOc1ccccc1NC(=O)c1c(NC(=O)c2cccc(F)c2)sc2c1CCCCC2 the results were ER stress death 53*.
COc1c(OC(C)=O)ccc(/C=N\NC(=O)COc2ccc(C)cc2)c1[N+](=O)[O-] was read as ER stress death 6.
For COc1ccccc1CNC(=O)c1ccc(OC)c(OC)c1 the results were ER stress death 11.
Screening CCOc1cc(C2C(C(=O)OCC3CCCO3)=C(C)NC3=C2C(=O)CCC3)cc([N+](=O)[O-])c1O (configuration not stated) returned ER stress death -3.
`O=C1CC(NCc2ccc3c(c2)OCO3)C(=O)N1c1cccc(Br)c1` (configuration not stated) gave ER stress death 5.
O=C1CC(c2ccccc2)CC2=C1C(c1ccccc1Cl)Nc1ccccc1N2 (configuration not stated) was read as ER stress death -5.
Screening COc1ccc(CN2CCN(C(=O)c3ccc(F)cc3)CC2)cc1OCc1ccccc1 returned ER stress death 53*.
O=C(CC1SC(=Nc2ccccc2)N(c2ccccc2)C1=O)Nc1ccccc1C(F)(F)F (configuration not stated) was read as ER stress death 65*.
CN1CCN(S(=O)(=O)c2ccc(Oc3ccc([N+](=O)[O-])cc3)cc2)CC1 was read as ER stress death 32.
Cc1cccc(C)c1-n1c(C)cc(/C=N/NC(=O)c2ccncc2)c1C was read as ER stress death 5.
Screening COc1ccc(Br)cc1CN1CCN(C(=O)c2ccc(-c3ccccc3)cc2)CC1 returned ER stress death 98*.
Screening O=C(NCc1ccncc1)C(=O)Nc1nccs1 returned ER stress death 8.
